According to PubChem BioAssay AID720514 (Broad Institute, 2013):
Screen size: about 2,100 compounds; about 300 (14%) were called active. Inconclusive results (about 2%) are left out.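 The calls were made as follows: active = every replicate test run called active, with the signal falling and half-maximal concentration within twice the top valid dose; inconclusive = the replicate test runs disagree in their calls; inactive = every test run inactive, including effects in the opposite direction.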 A selection follows. Measured potencies and affinities stand elsewhere.

assay: inhibitors of PGC1a acetylation in cells, dose response, cell-based, cherry-picked samples (AID 720514); details: U2OS PGC1a acetylation, AlphaLISA, overnight; series mostly up to 19.5 µM; activity change, negative = inhibition: at the top concentration;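 also: 0% = neutral control wells and -100% = positive control wells; actives lower the acetylation signal so they count as inhibitors of PGC1a acetylation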

Activity change, negative = inhibition, inactive:
COc1ccc(C)cc1NS(=O)(=O)c1ccc(NC(=O)CN(c2cc([N+](=O)[O-])ccc2C)S(C)(=O)=O)cc1 277%
CCOC(=O)CCc1c(C)c2ccc(O)cc2oc1=O 40.2%
OCc1ccc2c(c1)c(-c1ccc3c(c1)OCCO3)c(-c1ccccc1)n2-c1ccccc1 227%
CCCCCOC(=O)Cc1c(O)c2ccccc2n(C)c1=O 34.1%
CC(OC(=O)C1CCCC1)C(=O)Nc1ccc(C(N)=O)cc1 (stereo not drawn) 42%
CCCCN(CC)CCCNC(=O)c1cc2c(=O)n(CC)c3ccccc3c2s1 77.5%
CC(C)CC#Cc1ccc2c(c1)O[C@H](CN(C)Cc1ccccc1)[C@H](C)CN([C@@H](C)CO)S2(=O)=O 19.1%
C[C@@H]1CN([C@@H](C)CO)C(=O)c2cc(/C=C/c3ccccc3)cnc2O[C@@H]1CN(C)Cc1cccnc1 34% [at 21 µM]
C[C@H](CO)N1C[C@H](C)[C@@H](CN(C)Cc2ccc3c(c2)OCO3)Oc2cc(Br)ccc2S1(=O)=O 41%
C[C@@H]1CN([C@@H](C)CO)C(=O)CCCn2nncc2CO[C@H]1CN(C)CC1CCCCC1 29.3%
COc1ccccc1/C=C1\SC(=S)N(CCC(=O)NCCCn2ccnc2)C1=O 55.3% [at 5 µM]
COc1cccc(NC(=O)N(C)C[C@H]2OCc3ccccc3-c3c(n(C)c4ccccc34)C(=O)N([C@@H](C)CO)C[C@@H]2C)c1 40%
C[C@@H]1CN([C@@H](C)CO)C(=O)c2c(c3ccccc3n2C)-c2ccccc2CO[C@@H]1CN(C)C(=O)c1cc(Cl)cc(Cl)c1 84%
C[C@H]1CN([C@@H](C)CO)S(=O)(=O)c2ccc(C#CCN(C)C)cc2O[C@@H]1CN(C)Cc1ccc2c(c1)OCO2 63.7%
C[C@H](CO)N1C[C@H](C)[C@@H](CN(C)CC2CCCCC2)Oc2c(NC(=O)c3nc4ccccc4s3)cccc2C1=O -3.98%
C[C@H](CO)N1C[C@H](C)[C@H](CN(C)Cc2ccc(C(=O)Nc3ccccc3N)cc2)Oc2c(NC(=O)c3ccncc3)cccc2C1=O 66.6% [at 16 µM]
Nc1c(C(=O)c2ccccc2)sc2nsc(SCCN3CCCC3)c12 56.7%
COc1ccc(S(=O)(=O)Nc2ccc3c(c2)C(=O)N([C@H](C)CO)C[C@H](C)[C@H](CN(C)S(=O)(=O)c2cn(C)cn2)OCCCC[C@@H](C)O3)cc1 39.9% [at 21 µM]
COC(=O)C(Nc1ccccc1Cl)(c1cc(C)c(O)c(C)c1)C(F)(F)F (stereo not drawn) 63.8%
CC(C)(C)c1ccc(C(=O)c2c[nH]c(C(=O)NCc3cccnc3)c2)cc1 303%
CCN(CC)CCCn1c(=S)[nH]c2cc(Cl)ccc2c1=O 119%
N#Cc1ccc(C(=O)CSc2nnc(-c3ccc(C(F)(F)F)cn3)s2)cc1 45.1%
O=C(CSc1nc2ccccc2c(=O)n1CC1CCCO1)N1CCN(c2ccccc2)CC1 (stereo not drawn) 30.9%
Cn1cc(-c2ccc(C(=O)NCc3cccc(Cl)c3)c3occc23)cn1 72.5%
Cc1ccc2[nH]cc(C(=O)CN3CCN(c4ccccc4F)CC3)c2c1 58.1%
COc1ccc(C2C(C(=O)Nc3ccccc3)=C(C)Nc3nc(CCCO)nn32)cc1 (stereo not drawn) 69.2%
COc1ccc(NC(=O)N2CCN(c3ccc([N+](=O)[O-])cc3)CC2)cc1 85.4%
O=C(Nc1ccc(OCC(=O)N2CCC(Cc3ccccc3)CC2)cc1)c1ccco1 111%
CC1=CC(C)(C)N2C(=O)C3(SCC(=O)N3c3ccc(F)cc3)c3cc(C)cc1c32 (stereo not drawn) 65.8%
NC(=O)Cn1cc(C(=O)c2cccs2)c2ccccc21 101%
C[C@@H]1CN([C@@H](C)CO)C(=O)c2c(c3ccccc3n2C)-c2ccccc2CO[C@@H]1CN(C)C(=O)c1ccc(F)cc1 154% [at 21 µM]
O=S(=O)(NCc1ccccc1Br)c1ccccc1Br 43.5%
COCCN(C)Cc1nc(C(c2ccccc2)c2ccccc2)no1 41.6%
Cc1cc(C(F)(F)F)n(-c2nc(C(=O)NNS(=O)(=O)c3ccccc3[N+](=O)[O-])cs2)n1 65.3%
O=C(NCCC1=CCCCC1)c1coc(=O)c(Br)c1 27.7%
O=C(NCc1cccnc1)c1ccc(NC(=O)c2cccc([N+](=O)[O-])c2)cc1 327%
COc1cc(/C=C2\SC(=O)NC2=O)ccc1Oc1ccc([N+](=O)[O-])cn1 54%
COc1ccc(CN2CCn3ncc(C(=O)Nc4ccccc4)c3C2=O)cc1 30.6%
COc1ccc(C#Cc2c(-c3ccccc3)n(-c3ccccc3)c3ccc(CO)cc23)cc1 101%
CC12CCC(C1)C(C)(C)C2NS(=O)(=O)c1ccc(F)cc1 (stereo not drawn) 96.9%
COc1ccc(NC(=O)c2sccc2SCc2cccc(C(F)(F)F)c2)cc1 93.2%
O=C(Cn1c(CN2CCCCC2)nc2ccccc2c1=O)Nc1ccccc1 59.2%
COc1ccc(Cn2nnnc2C(C(C)C)N(Cc2ccco2)Cc2cccs2)cc1 (stereo not drawn) 116%
COc1cccc(C(=O)/C=C/c2ccc(OCC#N)c(OC)c2)c1 44.8% [at 10 µM]
COc1ccc(S(=O)(=O)N(C)CC(=O)Nc2cccc(C(C)=O)c2)cc1Cl 89.1%
COc1ccc(S(=O)(=O)NNC(=O)c2csc(-n3nc(C)cc3C(F)(F)F)n2)cc1 46.5% [at 10 µM]
COc1ccc(Nc2nnc(-c3ccc(C(=O)NCCO)cc3)c3ccccc23)cc1 89.6%
Cn1ncc(Cl)c1C(=O)Nc1sc2c(c1C(N)=O)CCC2 44.2% [at 10 µM]
N#Cc1cccc(C(c2nnnn2C2CCCC2)N2CCCCCC2)c1 (stereo not drawn) 81.4%
Cc1c(C(=O)N2CCN(c3ccccn3)CC2)sc2ncnc(N3CCN(c4ccccc4)CC3)c12 34.3%
COc1cc(NC(=O)c2cccs2)c(OC)cc1NC(=O)CCC(=O)Nc1ccc2ncccc2c1 202% [at 10 µM]
O=C(Nc1ccc(F)cc1F)N1CCCN(c2ccc([N+](=O)[O-])cn2)CC1 107%
Cc1ccc(CC(=O)N2CCN(c3ccc([N+](=O)[O-])cc3)CC2)cc1 228%
CS(=O)(=O)N(CC(=O)N1CCN(c2ccccc2)CC1)c1cccc(Br)c1 51.7%
O=C(COc1ccc(Cl)cc1)NCCCNC(=O)c1cccnc1 238% [at 10 µM]
Cc1ccc(OCC(=O)NCCCNC(=O)c2cccnc2)cc1C 201% [at 10 µM]
Cc1cc2oc(=O)cc(CN3CCC(C)CC3)c2cc1C 50.6%
O=C(CN1CCC(n2nnc3ccccc32)CC1)NCc1cccs1 118%
C=CCNC(=O)c1ccc(CN2CCC(Cc3ccccc3)CC2)cc1 29.6%
Cc1cc(C(=O)NNS(=O)(=O)c2ccc(F)cc2)nn1C(C)(C)C 430% [at 10 µM]
COc1cc(CN2[C@@H]3CNC[C@H]2C3c2ccc(-c3ccccc3)cc2)cc(OC)c1 (stereo partly drawn) 44.3%
COc1ccc(CCCNC(=O)C2(C)Cc3c(-c4ccc5c(c4)OCO5)ccnc3O2)cc1 (stereo not drawn) 25%
CCOc1ccc(NC2c3ccccc3C(=O)N2Cc2ccc3c(c2)OCO3)cc1 (stereo not drawn) 38.7%
O=C(c1ccccc1Nc1ccc(SC(F)F)cc1)N1CCCCCC1 61.7%
Cc1cccc(Nc2nnc(-c3ccc(C(=O)N4C[C@H]5C[C@H](C4)c4cccc(=O)n4C5)cc3)c3ccccc23)c1 64.7%
COC(=O)[C@H](Cc1ccccc1)N(C)S(=O)(=O)c1cccc(S(=O)(=O)N(C)[C@@H](Cc2ccccc2)C(=O)OC)c1 47.9%
Cc1csc(NC(=O)NC2(C(F)(F)F)Oc3ccccc3O2)n1 85.6% [at 10 µM]
O=C(Nc1cccc(C(F)(F)F)c1)c1sc(Cl)nc1C(F)(F)F 62.9%
Cc1cccc(C)c1OC1(c2ccccc2)OC(=O)c2ccccc21 (stereo not drawn) 94.7%
O=C(CCn1nnc2ccccc21)Nc1nnc(Cc2ccccc2)s1 87.3%
O=S(=O)(NC12CC3CC(CC(C3)C1)C2)c1ccc(F)cc1 47.5%
O=C(CSc1nnc(Cn2cnc3ccccc32)o1)c1ccccc1 172%
CCOc1ccc(-c2nnn(CC#N)n2)cc1OC 186% [at 10 µM]
Cc1cc(C)c2oc(C(=O)N(Cc3ccccc3)c3ccccn3)cc(=O)c2c1 44.6%
Cc1ccc(NC(=O)CN(C)S(=O)(=O)c2cccs2)c(Br)c1 48.4%
N#C/C(=C(/O)c1ccco1)c1nc2ccccc2[nH]1 286%
COc1ccc(-c2c(-c3cc(OC)cc(OC)c3)n(C)c3ccc(-c4cnc(N)nc4)cc23)cc1 119%
Cc1cc(S(=O)(=O)c2ccc([N+](=O)[O-])cn2)ccc1Br 105% [at 10 µM]
O=C(NCCC1CCCCN1S(=O)(=O)c1cccs1)C(=O)Nc1ccc(F)cc1F (stereo not drawn) 81.8%
O=C(Cc1ccccn1)NCC[C@@H]1CC[C@H](NC(=O)Nc2ccc(C(F)(F)F)cc2)[C@H](CO)O1 -0.998%
O=C(Cc1ccccn1)NCC[C@H]1CC[C@H](NC(=O)Nc2ccc(C(F)(F)F)cc2)[C@H](CO)O1 12.7% [at 21 µM]
CCOC(=O)C(Cc1ccc(NC(=O)/C(=C\c2ccccc2)NC(=O)c2ccccc2)cc1)N1C(=O)c2ccccc2C1=O (stereo not drawn) 39.8%
O=C(NCc1cccs1)C1Cc2c(-c3ccc(Cl)cc3)ccnc2O1 (stereo not drawn) 95.1%
C[n+]1c2n(c3ccccc31)N=C(c1cc(C(C)(C)C)c(O)c(C(C)(C)C)c1)CS2 119%
COc1ccc([N+](=O)[O-])cc1NCc1ccccc1 131% [at 10 µM]
Cc1cc(C)c2c(-n3cccc3)c(C(=O)NNS(=O)(=O)c3ccc(F)cc3)sc2n1 109%
CCOC(=O)C1=CC[C@@H](c2ccccc2)N(S(=O)(=O)c2ccc(C)cc2)[C@H]1c1ccc(CC)cc1 153% [at 10 µM]
CCN(CC)c1ccc(NC(=O)c2cc(OC)cc(OC)c2)c(C)c1 58.6%
CCOC(=O)c1ccc(NC(=O)N2CCc3ccccc3C2)cc1 223% [at 10 µM]
CC1(Cc2ccc(Cl)cc2)C(=O)Nc2c(Cl)ccc(Cl)c21 (stereo not drawn) 87.1%
Cc1ccc(OCC(=O)N2CC(C)OC(C)C2)c([N+](=O)[O-])n1 (stereo not drawn) 44.5% [at 10 µM]
CCOC(=O)C(C)n1cnc2c(nnn2-c2ccc(C)cc2)c1=O (stereo not drawn) 43%
COc1ccc2nc3c(cc2c1)c(NC(=O)c1cccs1)nn3CC(C)C 83% [at 10 µM]
